Compound activity deposited in PubChem BioAssay by National Center for Advancing Translational Sciences (NCATS).
BCR signal inh: qHTS Assay to Find Inhibitors of Chronic Active B-Cell Receptor Signaling. ABC-DLBCL IkBa-CBG/CBR reporter, luminescence ratio, 4 h. Potency, µM (titrated, usually from 46.1 µM), most hits filed as inhibitors. 0.05% of 340,000 active; active = well fitted inhibition curve with a large enough effect in the signal ratio, with a control signal flat, not every such curve was filed as active; inconclusive = small, poorly fitted or top-dose-only effect, or effect the other way, or a change in a side signal; the % refers to the signal ratio
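Cell line TMD8 (human ABC DLBCL), stably expressing tet-inducible CBG68-IkBa fusion and CBR; IMDM/0.5% FBS; cpd up to 46 uM; dox induction, 4 h, 37C/5% CO2; dual luminescence; green/red ratio; MG132 control.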
TDP1 cell noCPT: qHTS for Inhibitors of human tyrosyl-DNA phosphodiesterase 1 (TDP1): qHTS in cells in absence of CPT | Potency, µM (series often up to 46.2 µM), hits mostly inhibitors | DT40 Tdp1-/- hTDP1 cells, no CPT, ATP luminescence, 48 h | 15% of 420,000 active; also: nearly all actives have a fitted effect of over 55% in size
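Chicken DT40 Tdp1-/- cells complemented with human TDP1, screened without camptothecin (DMSO vehicle only), 400 cells/well. Compounds pin-transferred, cells incubated at 37 °C for at least 48 hr. Growth read as ATP-dependent luminescence (CellTiter-Glo, 30 min at RT).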
MCF10A rereplic: A quantitative high throughput screen for small molecules that induce DNA re-replication in MCF 10a normal breast cells; 2.9% of 350,000 active; Potency, µM (doses to about 46.1 µM), usual class: activators; MCF 10A DNA re-replication, Hoechst nuclear intensity, 48 h; also: nearly all actives have a fitted effect of over 50% in size
IL1B secr inh: qHTS for Inhibitors of Inflammasome Signaling: IL-1-beta AlphaLISA Primary Screen | activity change, % at 57.5 µM | THP-1 LPS/ATP IL-1B secretion, AlphaLISA, 16 h; hits give low values | 4.7% of 360,000 active; in the data active = activity change below about -50%; inconclusive = mostly about -30% to -49%
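Secreted IL-1B measured by AlphaLISA bead assay after 16 h compound exposure of THP-1 cells; compounds (final up to 57.5 uM) added 1 h before LPS (250 ng/mL) and ATP (1.25 mM) stimulation; lower signal means less secretion.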
TDP1 cell CPT: qHTS for Inhibitors of human tyrosyl-DNA phosphodiesterase 1 (TDP1): qHTS in cells in presence of CPT; chicken DT40 Tdp1-/-;hTDP1 cells + 20 nM CPT, ATP luminescence, 48 h; Potency, µM (series often up to 46.2 µM), hits mostly inhibitors; 12% of 420,000 active; AID 686979, 2013; also: nearly all actives have a fitted effect of over 55% in size
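Chicken DT40 Tdp1-/- cells stably complemented with human TDP1 were seeded at 400 cells/well in medium containing 20 nM camptothecin, exposed to pin-transferred compounds, and grown at 37 °C for at least 48 hr. Viability was read as ATP luminescence.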
SW480 rereplic: A quantitative high throughput screen for small molecules that induce DNA re-replication in SW480 colon adenocarcinoma cells; AID 624297, 2012; Potency, µM (highest dose often 46.1 µM), most hits filed as activators; 1.8% of 340,000 active; SW480 DNA re-replication, Hoechst DNA content imaging, 48 h; also: nearly all actives have a fitted effect of over 55% in size
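Cells (250 per well) received 23 nL compound or DMSO by pin tool and were kept 48 hr at 37 C, 5% CO2. Nuclei were then stained with Hoechst for 40 min and scanned for DNA content.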
Numbers stand for hits; 0 = inactive; ? = inconclusive; - = no result given; [ ] = dose if it differs, or a comment. Shown are actives, neighbours in structure and some others; about 19% of the full set was active somewhere. Unless noted, calls follow the shape of the dose curve; as a rule, active = well fitted curve in the direction sought with a large enough effect; inconclusive = small, poorly fitted or top-dose-only effect, or another doubt; inactive = no such curve, though single readings can be large; an effect the other way counts as inactive or inconclusive.

SMILES	BCR signal inh	TDP1 cell noCPT	MCF10A rereplic	IL1B secr inh	TDP1 cell CPT	SW480 rereplic
Cc1ccc(-c2cc(-c3ccccc3)c(C#N)c(N)n2)o1	?	14.6µM	18.4µM	0	23.1µM	18.4µM
COc1ccc(/C=N/NC2=NS(=O)(=O)c3ccccc32)cc1OC	?	0	0	0	0	0
COC(=O)N/N=C/c1cc(Cl)c(OCc2ccccc2F)c(OC)c1	0	23µM	?	0	?	0
Cc1ccsc1C(=O)NCc1ccc(F)cc1	?	0	0	0	0	0
Nc1ccc(S(=O)(=O)Nc2nccc(/C=C/c3cccc(Br)c3)n2)cc1	?	0	?	-	0	0
Cc1ccccc1NC(=O)C1Cc2ccccc2C(=O)O1 (configuration not stated)	0	0	0	0	0	0
COc1ccccc1NS(=O)(=O)c1cccc(-n2c(O)c(C=Nc3ccccc3C(=O)O)c3ccccc3c2=O)c1	?	13µM	0	0	?	0
COc1cc(/C=C/[N+](=O)[O-])ccc1OC(=O)c1cc2ccccc2oc1=O	0	26µM	?	0	?	0
C[C@H]1CN([C@@H](C)CO)C(=O)CCCn2nncc2CO[C@@H]1CN(C)C(=O)c1ccc2ccn(C)c2c1	-	0	-	0	0	-
CC(C)C[C@H](NC(=O)N1CCn2c1nc1ccccc12)C(=O)NCc1ccccc1	0	?	0	0	?	0
COc1ccc(C(=O)c2sc3nc(C)cc(-c4cccs4)c3c2N)cc1OC	?	23µM	5.2µM	-80	?	?
COc1cc(/C=N/Nc2nc(C)cc(C)n2)ccc1O	-	0	-	0	0	-
Cc1ccc(-c2ccc(C(=O)Nc3cccc(F)c3)o2)c2ccccc12	?	21µM	?	0	?	?
CCOC(=O)c1c(NC(=O)/C=C/c2ccccc2)sc2c1CCCC2	-	0	-	-	0	-
CC(=O)NC(c1ccccc1)c1nc(-c2cccs2)cs1 (configuration not stated)	-	?	-	0	0	-
CCc1nc2c(OCCC3CCCCC3)cccn2c1N(C)C(=O)c1ccncc1	-	15µM	-	0	16µM	-
Cc1ccc(C(O)(COC(=O)C(C)C)COC(=O)C(C)C)c(O)c1	0	3.66µM	?	0	4.61µM	?
Cc1ccc2oc(C(=O)N(CCO)Cc3ccccc3)c(C)c2c1	?	?	0	0	?	0
COc1cc(NC(=O)CCN2CCN(C/C=C/c3ccccc3)CC2)cc(OC)c1	?	21µM	0	0	?	0
CCN(Cc1ccccc1)C(=O)Cn1c(=O)n(CC(=O)N2CCCCC2)c(=O)c2sccc21	0	0	0	0	0	0
COC(=O)c1ccccc1-c1c2ccc(=N)cc-2oc2cc(N)ccc12	?	0.58µM	0	-92	0.73µM	0
CCOc1cc(N2CCOCC2)c(OCC)cc1NC(=O)c1ccc(NC(C)=O)cc1	0	0	0	0	0	0
Cc1occc1-c1nnc(SCC(=O)Nc2nc3ccccc3s2)o1	?	0	?	0	0	0
C[C@H](CO)N1C[C@H](C)[C@@H](CN(C)C(=O)Nc2ccc3c(c2)OCO3)Oc2c(NC(=O)Nc3ccc(C(F)(F)F)cc3)cccc2C1=O	?	?	0	0	13µM	0
CCCCCC(=O)N1CCN(c2ccc(C(C)=O)cc2F)CC1	0	21µM	0	0	15µM	0
SMILES	BCR signal inh	TDP1 cell noCPT	MCF10A rereplic	IL1B secr inh	TDP1 cell CPT	SW480 rereplic
CCc1ccc(S(=O)(=O)c2nnn3c2nc(Nc2ccc(F)cc2)c2cc(Cl)ccc23)cc1	-	5.2µM	-	-	3.7µM	-
Nc1ncnc2c1ncn2[C@@H]1O[C@H](CCC(=O)NCc2ccccc2)[C@@H](O)[C@H]1O	-	0	-	0	?	-
c1ccc(N2CCN(c3nc4ccccc4n4cnnc34)CC2)cc1	?	?	0	0	?	0
O=C(NCc1cccnc1)[C@@H]1CC=C[C@@H]2CCN(Cc3ccc(Cl)c(Cl)c3)C(=O)[C@@H]21	-	?	0	0	?	0
COc1cc(S(=O)(=O)NCCOC23CC4CC(CC(C4)C2)C3)c(OC)cc1Cl	0	10µM	?	-55	15µM	0
Cc1ccc(C(=O)Nc2sc(C)c(C)c2C(=O)c2ccccc2)cc1	0	?	0	?	16µM	0
CCOC(=O)C1CCN(C(=O)c2ccco2)CC1	0	0	0	0	0	0
CN(C)N=C1c2cc(S(=O)(=O)N3CCOCC3)ccc2-c2ccc(S(=O)(=O)N3CCOCC3)cc21	0	21µM	0	0	?	0
CCCNC(=O)Nc1cc(OCC)c(N2CCOCC2)cc1OCC	0	18µM	0	0	?	0
O=C(NN1C(=O)/C(=C/c2cccs2)SC1=S)c1ccccc1	0	?	0	0	0	0
O=S(=O)(c1ccccc1)c1nc(Nc2cccc(O)c2)sc1Cl	?	?	0	0	?	?
COc1ccccc1Cc1c(-c2ccc(OC)c(OC)c2)nc2c3ccccc3ccn12	-	23µM	-	0	?	-
CCN(Cc1ccc(OC)c(F)c1)C(C)C(=O)Nc1ccc(S(=O)(=O)N2CCCC2)cc1 (configuration not stated)	?	21µM	0	0	?	0
CC(C)(C)c1ccc2c(c1)OC(C(=O)N/N=C\c1ccncc1)CO2 (configuration not stated)	0	?	0	-	?	0
Cc1cccc(C(=O)NCCC(=O)Nc2ccc(F)c([N+](=O)[O-])c2)c1	?	?	0	-64	?	0
O=C(CN1C(=O)NC2(CCCC2)C1=O)OCC(=O)c1cccc(Cl)c1	0	0	0	0	0	0
CCOC(=O)c1cnc2ccc(OC)cc2c1Nc1ccc(OCc2ccccc2Cl)cc1	-	7.3µM	-	-	12µM	-
CC1CCN(S(=O)(=O)c2ccc3c(ccn3CCC(=O)NCc3ccccc3F)c2)CC1	-	?	-	-	16.4µM	-
Cc1ccc(C)c(OCC(O)CN2CCN(CCN3C(=O)c4cccc5cccc(c45)C3=O)CC2)c1 (configuration not stated)	0	18µM	?	-102	16µM	?
CCOc1ccc(N(CC)S(=O)(=O)N2CCCC(C(=O)NCc3ccccc3OCC)C2)cc1 (configuration not stated)	-	16µM	-	-	?	-
